Holding throughout (assay type): functional
The test system of assay [1] is Plasmodium falciparum. The assay is described as follows: GSK_TCMDC: Inhibition of Plasmodium falciparum 3D7 in whole red blood cells, using parasite LDH activity as an index of growth. Test compounds present at 2uM.
The test system of assay [2] is Plasmodium falciparum. The assay is described as follows: GSK_TCMDC: Inhibition of Plasmodium falciparum Dd2 in whole red blood cells, using parasite LDH activity as an index of growth. Test compounds present at 2uM.
The next assay deals with HepG2. Put plainly: GSK_TCMDC: Percent inhibition of human HepG2 cell line. Test compounds present at 10uM.

In general, Inhibition refers to the change of the read-out against control, counted positive when it falls. Low values mean little suppression, high ones strong suppression. Take `CCc1ccc(C2CCN(CCCCNC(=O)c3ccc(NC(=O)c4ccc(Cl)cc4)cc3)CC2)c(OC(C)=O)c1`: the Inhibition turned out to be 91% in the assay on Plasmodium falciparum [1], 100% in the assay with Plasmodium falciparum [2] and 48% in the assay on HepG2.

On to `CC(=O)c1c(Cc2cccc(C(F)(F)F)c2)c[nH]c1C`, for which the Inhibition was found to be 94% in the assay on Plasmodium falciparum [1], 92% in the assay with Plasmodium falciparum [2] and 6% with HepG2.

Regarding `COc1cc2nc(NCCc3ccccc3)nc(NCCCc3ccccc3)c2cc1OC`, the Inhibition turned out to be 100% with Plasmodium falciparum [1], 100% in the assay with Plasmodium falciparum [2] and 21% in the assay on HepG2.

For the compound `COc1ccc2nccc([C@@H](O)CN3CCC(NCc4ccc5c(n4)NCCC5)CC3)c2c1`, the Inhibition with Plasmodium falciparum [1] is on record as 100%; with Plasmodium falciparum [2], 39%; in the assay with HepG2, 21%.

Consider `Cc1ccc(C2CCN(CCCCNC(=O)c3ccc(NC(=O)c4ccc(Cl)cc4)cc3)CC2)c(C)c1.Cl`, for which the Inhibition stood at 96% in the assay on Plasmodium falciparum [1], 10% in the assay on Plasmodium falciparum [2] and 23% in the assay on HepG2.

As for `CNC(=O)c1cnc(Nc2ccc3[nH]c(=O)[nH]c3c2)nc1Nc1cccc(OC(C)C)c1.O=C(O)C(F)(F)F`, the Inhibition in the assay with Plasmodium falciparum [1] came out at 89%; with Plasmodium falciparum [2], 94%; in the assay with HepG2 it was 18%.

Consider `Cc1cc(=O)c(-c2ccc(Oc3cccc(OC(F)(F)F)c3)cc2)c(C)[nH]1`, for which the Inhibition in the assay on Plasmodium falciparum [1] is 97%; with Plasmodium falciparum [2], 96%; in the assay on HepG2, 13%.

In the case of `Cc1cc(CN2CCCN(c3ccc4c(c3)CCN(Cc3ccc(-c5ncc[nH]5)cc3)CC4)CC2)n(C)n1`, the Inhibition was determined as 86% in the assay with Plasmodium falciparum [1], 8% with Plasmodium falciparum [2] and 5% in the assay on HepG2.

Turning to `O=C(CNc1ccc(Cl)c(S(=O)(=O)N2CCCC2)c1)Nc1ccc(Br)cc1F`, the Inhibition in the assay on Plasmodium falciparum [1] amounted to 99%; with Plasmodium falciparum [2] it was 97%; in the assay on HepG2, 18%.

Regarding `Cc1cc(C(F)(F)F)n2nc(C(=O)N(Cc3cncn3Cc3cccc(F)c3)CC3CC3)cc2n1`, the Inhibition in the assay on Plasmodium falciparum [1] was determined as 100%; with Plasmodium falciparum [2], 92%; in the assay on HepG2 it was 0%.

Consider `O=C1OC2(CN1CC1CCN(Cc3ccc(O)c(Cl)c3)CC1)c1ccccc1-c1ccccc12`, for which the Inhibition in the assay with Plasmodium falciparum [1] turned out to be 97%; in the assay on Plasmodium falciparum [2], 96%; with HepG2, 32%.

Take `CCCCOc1cc2c(cc1OCC)C(C=Cc1ccc(Cl)cc1Cl)=NCC2.Cl`: the results for the Inhibition in the assay on Plasmodium falciparum [1], in the assay on Plasmodium falciparum [2] and in the assay with HepG2 were 97%, 95% and 0%, respectively.

Take `Cc1nc2nc(N)nc(N)c2c(C)c1Cc1cccc(F)c1.Cl`: the Inhibition in the assay with Plasmodium falciparum [1] was found to be 96%; with Plasmodium falciparum [2], 1%; in the assay on HepG2, 65%.

With `COc1cc(Cc2cnc(N)nc2N)cc(OC)c1OCCCCCN1C(=O)c2ccccc2C1=O`, the figures for the Inhibition in the assay on Plasmodium falciparum [1], in the assay on Plasmodium falciparum [2] and in the assay with HepG2 were 97%, 4% and 5%, respectively.

On to `COCCCC1C(=O)OC2CCCC21` (stereo not given), for which the Inhibition in the assay with Plasmodium falciparum [1] is on record as 93%; with Plasmodium falciparum [2], 85%; in the assay on HepG2, 0%.
